The panel holds about 79,000 compounds, 15% with a hit somewhere; the sample as a whole holds those more often. Activity calls are given as the source filed them. Rule as the data show it: active = growth inhibition above about 70%; inactive = the rest.
Experiment: NCI Yeast Anticancer Drug Screen. Data for the rad18 strain (AID 177)
Conditions: S. cerevisiae rad18 mutant growth inhibition, hits give high values
Description: Growth inhibition of yeast strains with defined genetic alterations is measured as a screen for potential anti-cancer activity. Selected strains with alterations in DNA damage repair or cell cycle control were exposed to compounds and growth inhibition was measured relative to vehicle treated controls. The strain used in this assay is rad18

Measured: growth inhibition

O=C(N/N=C/c1ccc2c(c1)CCC2)c1ccccc1[N+](=O)[O-]
inactive: at 1.2 µM 8% | at 3.7 µM 13% | at 11.0 µM 9% | at 33.0 µM 12%
active: at 100.0 µM 96%

O=[N+]([O-])C(=C(NCc1ccccc1)NCc1ccccc1)C(Cl)=C(Cl)Cl
active: at 100.0 µM 85%
inactive: at 1.2 µM -1% | at 3.7 µM 1% | at 11.0 µM 5% | at 33.0 µM 20%

CCCCCCCCCCCCCCCCOCC(Cl)COP(=O)(O)OP(=O)(O)OCC1OC(n2cnc3c(N)ncnc32)C(O)C1O (stereo not given)
inactive: at 1.2 µM -4% | at 3.7 µM 0% | at 11.0 µM 22% | at 33.0 µM 39% | at 100.0 µM 59%

NCC(O)CSCc1ccc(Cl)cc1 (stereo not given)
inactive: at 1.2 µM -5% | at 3.7 µM -1% | at 11.0 µM 0% | at 33.0 µM -2% | at 100.0 µM 11%

C[n+]1c(-c2ccc(NC(=O)c3ccc(C(=O)Nc4ccc(-c5cn6ccccc6[n+]5C)cc4)cc3)cc2)cn2ccccc21
inactive: at 1.2 µM 4% | at 3.7 µM 2% | at 11.0 µM 24%
active: at 33.0 µM 81% | at 100.0 µM 92%

[O-]c1c2cc(-[n+]3c(-c4ccccc4)cc(-c4ccccc4)cc3-c3ccccc3)cc1COCCOCCOCCOCCOC2
inactive: at 1.2 µM -1% | at 3.7 µM -3% | at 11.0 µM -3% | at 33.0 µM 6%
active: at 100.0 µM 74%

COc1ccc(/C=C2\CCc3ccccc3C2=O)cc1OC
active: at 100.0 µM 88%
inactive: at 1.2 µM -20% | at 3.7 µM -10% | at 11.0 µM -18% | at 33.0 µM 19%

O=[N+]([O-])c1cccc2nc3ccccc3c(NCCC[N+]3([O-])CCOCC3)c12
active: at 1.2 µM 95% | at 3.7 µM 95% | at 11.0 µM 96% | at 33.0 µM 97% | at 100.0 µM 95%
